# Laboratory results published in PMC7862700, “An all-to-all approach to the identification of sequence-specific readers for epigenetic DNA modifications on cytosine”.
# How the values were obtained:
# Experiment in all cases: DAPPL (digital affinity profiling via proximity ligation, sequencing); 10 mM Tris-HCl pH 7.5, 50 mM NaCl, 1 mM DTT, 4% glycerol, room temperature, 30 min; GST-TFs on glutathione beads, 16-mer random dsDNA library, 0.1% formaldehyde crosslink after washing; high values mean tight binding
# Conditions in all cases: protein: recombinant; tags: N-terminal GST; dsDNA, one strand shown
# ETV1 = ETV1 (Homo sapiens, UniProt P50549 1-477)
# ETV1, sequence (P50549 whole entry, the tested form may be a part): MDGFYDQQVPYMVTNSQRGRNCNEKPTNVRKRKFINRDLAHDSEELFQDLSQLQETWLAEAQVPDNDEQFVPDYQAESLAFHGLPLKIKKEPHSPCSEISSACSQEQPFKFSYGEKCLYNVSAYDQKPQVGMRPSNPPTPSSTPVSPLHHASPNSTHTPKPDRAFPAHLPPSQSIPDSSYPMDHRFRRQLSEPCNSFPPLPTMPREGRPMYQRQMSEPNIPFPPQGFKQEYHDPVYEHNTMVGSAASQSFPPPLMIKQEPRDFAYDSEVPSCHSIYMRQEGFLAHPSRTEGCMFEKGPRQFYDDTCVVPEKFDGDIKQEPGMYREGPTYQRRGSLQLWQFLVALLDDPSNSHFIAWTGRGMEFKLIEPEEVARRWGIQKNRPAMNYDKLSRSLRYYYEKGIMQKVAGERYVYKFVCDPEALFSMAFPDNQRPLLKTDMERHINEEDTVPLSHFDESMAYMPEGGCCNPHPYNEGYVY
# How it was run: (§1)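 Each value of binding signal is a hexamer's read frequency for a factor divided by the same hexamer's frequency in the tag-only sample. Barcoded, bead-captured GST fusions of human transcription factors made in yeast were pooled with that sample and incubated with 200 nmole of a random double-stranded 16-mer DNA library in Tris/NaCl/DTT/glycerol buffer at room temperature for 30 min. Washing, 0.1% formaldehyde crosslinking, proximity ligation, PCR and Illumina NextSeq500 sequencing followed.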
# ERF = target: T1, ERF (Homo sapiens, UniProt P50548 1-548)
# T1 sequence: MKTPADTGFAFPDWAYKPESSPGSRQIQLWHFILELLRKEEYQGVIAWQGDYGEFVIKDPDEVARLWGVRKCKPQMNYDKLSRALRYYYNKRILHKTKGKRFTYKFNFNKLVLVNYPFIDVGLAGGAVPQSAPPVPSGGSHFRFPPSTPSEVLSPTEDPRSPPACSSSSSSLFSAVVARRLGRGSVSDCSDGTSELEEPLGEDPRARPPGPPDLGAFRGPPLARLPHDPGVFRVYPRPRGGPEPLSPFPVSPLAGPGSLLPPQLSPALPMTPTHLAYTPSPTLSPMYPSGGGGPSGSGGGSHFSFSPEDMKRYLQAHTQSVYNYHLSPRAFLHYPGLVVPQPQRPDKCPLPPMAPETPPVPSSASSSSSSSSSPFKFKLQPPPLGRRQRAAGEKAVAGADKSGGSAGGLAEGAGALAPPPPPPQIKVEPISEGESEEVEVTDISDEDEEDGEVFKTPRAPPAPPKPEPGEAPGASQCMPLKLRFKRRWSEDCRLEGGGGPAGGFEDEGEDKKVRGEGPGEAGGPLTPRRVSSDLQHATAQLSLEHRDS
# How it was run: as §1
# ETV3L = target: T2, ETV3L (Homo sapiens, UniProt Q6ZN32 1-361)
# T2 sequence: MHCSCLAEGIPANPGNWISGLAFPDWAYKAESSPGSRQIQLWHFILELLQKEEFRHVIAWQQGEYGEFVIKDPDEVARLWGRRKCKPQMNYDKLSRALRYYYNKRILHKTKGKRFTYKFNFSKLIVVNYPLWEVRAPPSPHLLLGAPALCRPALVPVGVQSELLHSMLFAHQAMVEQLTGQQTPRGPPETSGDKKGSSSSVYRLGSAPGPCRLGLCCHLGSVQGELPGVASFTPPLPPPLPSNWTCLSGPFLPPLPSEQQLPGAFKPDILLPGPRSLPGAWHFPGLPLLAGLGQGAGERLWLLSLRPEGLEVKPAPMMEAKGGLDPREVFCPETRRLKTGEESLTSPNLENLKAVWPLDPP
# How it was run: as §1
# ETS2 = target: T3, ETS2 (Homo sapiens, UniProt P15036 1-469)
# T3 sequence: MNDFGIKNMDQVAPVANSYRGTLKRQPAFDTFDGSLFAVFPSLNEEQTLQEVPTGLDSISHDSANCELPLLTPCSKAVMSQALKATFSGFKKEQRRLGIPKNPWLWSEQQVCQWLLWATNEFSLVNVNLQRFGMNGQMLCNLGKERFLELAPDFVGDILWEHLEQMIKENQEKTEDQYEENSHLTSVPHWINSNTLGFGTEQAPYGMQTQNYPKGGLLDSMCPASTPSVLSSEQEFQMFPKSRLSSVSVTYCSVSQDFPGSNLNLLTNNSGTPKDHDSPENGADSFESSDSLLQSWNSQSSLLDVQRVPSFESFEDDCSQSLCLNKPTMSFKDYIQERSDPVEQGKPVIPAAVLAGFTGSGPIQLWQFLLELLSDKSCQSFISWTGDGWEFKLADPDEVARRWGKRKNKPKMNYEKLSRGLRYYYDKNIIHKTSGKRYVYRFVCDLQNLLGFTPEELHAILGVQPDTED
# How it was run: as §1
# SPDEF = target: T4, SPDEF (Homo sapiens, UniProt O95238 1-335)
# T4 sequence: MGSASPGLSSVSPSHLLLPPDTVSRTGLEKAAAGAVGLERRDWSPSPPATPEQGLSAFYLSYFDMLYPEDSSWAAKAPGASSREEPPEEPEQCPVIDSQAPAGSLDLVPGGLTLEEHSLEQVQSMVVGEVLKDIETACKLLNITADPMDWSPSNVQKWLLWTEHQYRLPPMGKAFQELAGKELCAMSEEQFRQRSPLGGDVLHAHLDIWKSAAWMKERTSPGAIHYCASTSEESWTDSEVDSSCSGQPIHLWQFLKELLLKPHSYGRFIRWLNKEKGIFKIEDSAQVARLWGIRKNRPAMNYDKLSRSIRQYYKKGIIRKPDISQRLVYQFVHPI
# How it was run: as §1
# ETV7 = target: T5, ETV7 (Homo sapiens, UniProt Q9Y603 1-341)
# T5 sequence: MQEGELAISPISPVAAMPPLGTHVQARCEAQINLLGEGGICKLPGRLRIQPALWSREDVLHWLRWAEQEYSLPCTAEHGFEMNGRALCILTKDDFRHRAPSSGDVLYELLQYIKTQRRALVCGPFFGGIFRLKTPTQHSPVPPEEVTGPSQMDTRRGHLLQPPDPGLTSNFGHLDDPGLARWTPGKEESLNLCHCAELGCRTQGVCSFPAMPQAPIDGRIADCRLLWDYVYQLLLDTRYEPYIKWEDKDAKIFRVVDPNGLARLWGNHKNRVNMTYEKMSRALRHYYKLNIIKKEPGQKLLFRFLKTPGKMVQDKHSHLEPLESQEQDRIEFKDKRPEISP
# How it was run: as §1
# ELF5 = target: T6, ELF5 (Homo sapiens, UniProt Q9UKW6-2 1-255)
# T6 sequence: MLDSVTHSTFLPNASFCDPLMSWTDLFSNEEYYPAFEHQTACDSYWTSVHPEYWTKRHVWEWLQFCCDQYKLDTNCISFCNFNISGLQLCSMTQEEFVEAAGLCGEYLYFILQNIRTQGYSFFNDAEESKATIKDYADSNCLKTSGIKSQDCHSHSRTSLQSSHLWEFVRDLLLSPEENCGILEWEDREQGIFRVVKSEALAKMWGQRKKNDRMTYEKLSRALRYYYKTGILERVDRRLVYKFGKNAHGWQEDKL
# How it was run: as §1
# ETV3 = target: T7, ETV3 (Homo sapiens, UniProt P41162-2 1-143)
# T7 sequence: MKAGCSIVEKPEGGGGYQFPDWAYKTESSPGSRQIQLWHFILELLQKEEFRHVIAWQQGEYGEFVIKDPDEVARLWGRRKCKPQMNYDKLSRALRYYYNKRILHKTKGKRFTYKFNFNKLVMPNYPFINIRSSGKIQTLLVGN
# How it was run: as §1
# ETV6 = ETV6 (Homo sapiens, UniProt P41212 1-452)
# ETV6, sequence (P41212 whole entry): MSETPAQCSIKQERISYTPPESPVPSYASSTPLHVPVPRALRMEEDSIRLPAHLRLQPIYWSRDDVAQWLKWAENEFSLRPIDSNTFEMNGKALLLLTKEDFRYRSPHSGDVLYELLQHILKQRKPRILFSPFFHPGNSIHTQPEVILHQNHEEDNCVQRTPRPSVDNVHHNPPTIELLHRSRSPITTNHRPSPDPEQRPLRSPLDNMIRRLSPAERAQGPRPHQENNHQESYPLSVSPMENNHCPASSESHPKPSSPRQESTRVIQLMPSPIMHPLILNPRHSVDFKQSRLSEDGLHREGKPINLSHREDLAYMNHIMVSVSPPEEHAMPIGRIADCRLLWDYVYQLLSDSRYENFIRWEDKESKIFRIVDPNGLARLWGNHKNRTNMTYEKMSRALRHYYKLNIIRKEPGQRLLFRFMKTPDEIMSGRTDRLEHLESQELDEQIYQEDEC
# How it was run: as §1
sequence,measurement,setting,value
AATATC,binding signal,ETV1,"1.56 fold enrichment (6-mer frequency, TF over GST control)"
same,binding signal,ERF,"1.46 fold enrichment (6-mer frequency, TF over GST control)"
same,binding signal,ETV3L,"1.48 fold enrichment (6-mer frequency, TF over GST control)"
same,binding signal,ETS2,"1.55 fold enrichment (6-mer frequency, TF over GST control)"
same,binding signal,SPDEF,"1.78 fold enrichment (6-mer frequency, TF over GST control)"
same,binding signal,ETV7,"1.52 fold enrichment (6-mer frequency, TF over GST control)"
same,binding signal,ELF5,"1.82 fold enrichment (6-mer frequency, TF over GST control)"
same,binding signal,ETV3,"1.6 fold enrichment (6-mer frequency, TF over GST control)"
same,binding signal,ETV6,"1.57 fold enrichment (6-mer frequency, TF over GST control)"
